Screens from PubChem BioAssay.
IDE act – boosts human insulin-degrading enzyme activity in HEK cells; activation, % at 5.96 µM; FAbeta-B cleavage, fluorescence polarization; 0% vehicle, 100% cell-free pure enzyme wells; AID 493087; 340,000 compounds, 0.073% hits; P14735;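 active means activation above the mean of all tested compounds plus 3 SD, set per screening campaign, cut at about 17% in these data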
CRFBP-R2 agonist – CRF-BP/CRF-R2 complex agonism. HEK293 CRF-R2/CRF-BP, calcium dye fluorescence (FLIPR); percent of saturating CRF peptide response. activation, % at 13.2 µM. 350,000 compounds, 0.46% hits. AID 588473;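 active means activation of at least 50%, plus an integration ratio under a set limit after plate pattern correction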
cardiac RTF act – cardiac RTF calcium sensitization. P19429+P45379. IANBD-labeled TnC RTF fluorescence at EC20 calcium; 0% EC20 calcium, 100% full calcium. activation, % at 7.2 µM. 340,000 compounds, 0.24% hits;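 active means activation above the mean over all tested compounds plus 3 SD, cut at about 30% in these data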;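 further: rise in fluorescence read as greater calcium sensitivity of cardiac thin filaments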
IDE cell inh – inhibits human insulin-degrading enzyme in HEK cells; inhibition, % at 5.59 µM; P14735; FAbetaB cleavage, fluorescence polarization; 320,000 compounds, 0.41% hits; AID 434962;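 active means percent inhibition above the average of all tested compounds plus 3 SD, set per screening campaign, cut at about 16% in these data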;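 further: IDE supplied by intact live HEK cells; FP after avidin binding of uncleaved biotin substrate so inhibition keeps polarization high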
Cardiac RTF inh – cardiac RTF calcium desensitization; IANBD-labeled cardiac RTF, Ca2+ fluorescence; inhibition, % at 7.15 µM; 340,000 compounds, 0.12% hits; AID 493244;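 active means inhibition above the mean inhibition of all tested compounds plus 3 SD, cut at about 17% in these data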;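 further: assay run at fixed EC70 calcium of 1.6 mM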
TPT1 inhibitor – blocks Candida albicans tRNA 2'-phosphotransferase | recombinant caTPT1, FP RNA substrate dephosphorylation | inhibition, % at 5 µM | 300,000 compounds, 0.81% hits;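 active means inhibition above the mean of all tested compounds plus 3 SD, set per screening campaign, cut at about 24% in these data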
Each line names hits and unclear results; the compound was inactive in the other large screens. In the library only some 1.5% were active in any assay of this set; here they are far more common.

NC(=O)c1cc2cc(Cl)ccc2oc1=O	none
O=C(COc1ccc(Cl)cc1)NCc1ccccc1	cardiac RTF act 152
O=C(O)c1ccccc1-c1ncc(-c2ccccc2)o1	none
CCCN(CCC)S(=O)(=O)c1ccc(C(=O)OCCN2C(=O)c3cccc4c(N5CCOCC5)ccc(c34)C2=O)cc1	CRFBP-R2 agonist 114, cardiac RTF act 52
N#C/C(N=Nc1ccccc1O)=N\Nc1ccccc1O	CRFBP-R2 agonist 61
Cc1cccc(NC(=O)C(=O)NCCCc2ccccc2)c1	none (no result: IDE act, CRFBP-R2 agonist, cardiac RTF act, Cardiac RTF inh)
Cn1c2ccccc2c(=O)c2c(=O)n(C3CCCCCC3)c(C3CCCCC3)nc21	CRFBP-R2 agonist 127 (no result: IDE cell inh, TPT1 inhibitor)
Cn1c(=O)c(NCCO)c2c3c(cccc31)C(=O)c1ccccc1-2	IDE act 54, cardiac RTF act active
CC1(c2ccc(Cl)cc2)NC(=O)N(CC(=O)N2CCc3ccccc32)C1=O (stereo not given)	CRFBP-R2 agonist 82 (no result: TPT1 inhibitor)
CCOc1ccccc1-c1c2cc(O)c(=O)cc-2oc2cc(O)c(O)cc12	CRFBP-R2 agonist 260, cardiac RTF act active (no result: IDE cell inh, TPT1 inhibitor)
COc1ccccc1/C=C1\SC(=S)N(Nc2nc(C)cc(C)n2)C1=O	none
CC(OC(=O)c1cccc(O)c1)C(=O)N(C)Cc1ccccc1 (stereo not given)	none
Cc1ccc(S(=O)(=O)N(C)C)cc1NC(=O)CCCNC(=O)c1ccc(Cl)cc1	none
CC(C)NC(=O)N(C)C[C@H]1OCc2cnnn2CCCC(=O)N([C@H](C)CO)C[C@H]1C	CRFBP-R2 agonist 53 (no result: IDE act, cardiac RTF act, IDE cell inh, Cardiac RTF inh, TPT1 inhibitor)
Cc1ccc(S(=O)(=O)Nc2ccc(NC(=O)c3c(F)c(F)c(F)c(F)c3F)cc2)cc1	CRFBP-R2 agonist 58
CCOC(=O)c1c(NC(=O)c2ccc(S(=O)(=O)N3CCOCC3)cc2)sc2c1CCN(C(C)C)C2	none
CN1C(=O)/C(=C/c2ccc(OCc3ccc(F)cc3)cc2)NC1=S	none
COc1cccc(NC(=O)c2cc3ccccc3cc2OC)c1	none
COc1ccc(Cl)cc1NC(=O)CCc1nnc2ccc(N3CCC4(CC3)OCCO4)nn12	none
COc1ccc(/C(O)=C/c2nc3ccc(C(=O)NCCc4cccc(C)c4)cc3[nH]c2=O)cc1OC	TPT1 inhibitor 67
CC1CCCCN1CCCNC(=O)c1ccc(NC(=O)C2=CSCCO2)cc1 (stereo not given)	none
Fc1ccc(-c2cc(C(F)(F)C(F)F)[nH]n2)cc1	CRFBP-R2 agonist 78 (no result: IDE act, cardiac RTF act, Cardiac RTF inh)
COc1ccc(Cn2c(C3CCCCC3)nc3c(c(=O)c4ccccc4n3C)c2=O)cc1	none (no result: IDE act, cardiac RTF act, Cardiac RTF inh)
Cc1ccc(CN2C(=O)CSC(C)C2=O)cc1 (stereo not given)	none
CC(C)c1nc2c(c(=O)c3ccccc3n2C)c(=O)n1CCc1ccccc1	CRFBP-R2 agonist 72 (no result: IDE act, cardiac RTF act, Cardiac RTF inh)
O=C(c1ccccc1)C(CN1CCCCC1)c1ccccc1 (stereo not given)	none (no result: IDE cell inh, TPT1 inhibitor)
CC(C)Sc1nnc(SCC(=O)NCCCN2CCCC2=O)s1	none (no result: TPT1 inhibitor)
CCOC(=O)c1cccc(P(C)(C)=O)c1	IDE act 19
COc1ccc(C)cc1S(=O)(=O)Nc1ccc2c(c1)OCCO2	none
Cc1cccc(NC2=C(NCCO)C(=O)c3ccccc3C2=O)c1	none
O=c1cc2oc3cc(O)c(O)cc3c(-c3ccccc3O)c-2cc1O	cardiac RTF act 51 (no result: IDE cell inh, TPT1 inhibitor)
CCSC(=O)N=Nc1ccc(O)cc1	none (no result: IDE cell inh, TPT1 inhibitor)
COC(=O)NNC(=O)C12CC3CC(CC(C3)C1)C2	none
CC1=[N+]([O-])C(C)(C)N(O)C1(C)C	CRFBP-R2 agonist 152
CCCc1cc(=O)n2nc(N3CCC(C(=O)N4CCN(c5cccc(OC)c5)CC4)CC3)sc2n1	none
Cn1c(=O)c(NC2CCCCC2)c2c3c(cccc31)C(=O)c1ccccc1-2	cardiac RTF act 369 (no result: IDE cell inh, TPT1 inhibitor)
NS(=O)(=O)c1ccc(NS(=O)(=O)c2ccc(NC(=O)c3ccc(-c4ccccc4)cc3)cc2)cc1	IDE cell inh 36
Cc1onc(-c2ccccc2)c1C(=O)NNC(=S)NC(=O)c1ccc2c(c1)OCO2	CRFBP-R2 agonist 86
CC(=O)Nc1ccc(Nc2c3c4c(cccc4n(C)c2=O)C(=O)c2ccccc2-3)cc1	cardiac RTF act 178
CC(C)CN1CCC(=O)N([C@H](CO)c2ccccc2)CC1	IDE act 37
CCCN(C(=O)COC(=O)CCOc1ccccc1C)c1c(N)n(Cc2ccccc2)c(=O)[nH]c1=O	none
